Assay results published in PubChem BioAssay (NCI).
About 83,000 compounds went through this panel and 20% of them were active in at least one assay; those are over-represented in the sample as a whole.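 For each line, cells grew in 96-well plates with the test compound present at a single concentration for 48 hours.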 A number with no mark means an inactive call. Active and inactive are the calls of the source.

The molecules below were run on MDA-MB-435 melanoma (assay: NCI-60 one-dose screen, 48 h (100 = growth as untreated, 0 = no growth, -100 = all killed)). Conditions: 10 µM unless noted.
Protocol: Growth inhibition of the MDA-MB-435 human Melanoma tumor cell line is measured as a screen for anti-cancer activity. Cells are grown in 96 well plates and exposed to the test compound for 48 hours. Compounds are tested at a single concentration, which is 10^-5 M for most compounds. The reported endpoint is percent growth (GI% or GIPRCNT), where numbers from 0 - 100% represent growth inhibition, and numbers from -100% - 0 represent cell death. For example, a value of 40 represents 60% growth inhibition. A value of 0 means no net growth occurred over the course of the experiment. A value of -40 indicates 40% of cells at the beginning of the experiment died by the end of the experiment. A value of -100 means all cells are dead at the end of the experiment.
NCI-60 Human Tumor Cell Lines Screen was performed using the standard one-dose NCI protocol, which is described in more detail at https://dtp.cancer.gov/discovery_development/nci-60/default.htm.
Compounds with GIPRCNT values below 10 were considered active. Activity score was based on GIPRCNT using the following formula: […]
Score is 0 for GIPRCNT values of 100 or above, 50 for GIPRCNT values of 0, and 100 for GIPRCNT values of -100.

SMILES | growth
NC1=NC(SCc2ccccc2CCl)c2ncn(Cc3ccccc3CCl)c2N1 (stereo not given) | 30.9%
COC(=O)c1cc2cc(-c3ccc(OC)cc3)cnc2[nH]1 | -23.7% (active)
COc1ccc(N2CCN(Cc3cc(C(=O)/C=C/c4c[nH]c5ccccc45)ccc3O)CC2)cc1 | 105%
Cc1ccc(CSC(=N)N)cc1C | 112%
COc1ccc(C2C=C(c3ccc(Cl)cc3)N=C3SC=C(C)N32)c(Br)c1 (stereo not given) | 9.2% (active)
CC1(c2ccc(Cl)cc2)OC(=O)CC(=O)O1 | 106%
CCN(CC)CCOC(=O)C(c1ccccc1)(c1ccccc1)C(C)C | 90.8%
CCC(=O)Oc1ccc(/C(=C(/C)Cc2cccc(OC)c2)c2ccc(OCCN(C)C)cc2)cc1 | 9.82% (active)
CCCCN(CCCC)C(=N)c1ccnc2ccccc12 | 105%
COc1cc2c(=O)n(C3CCCCCC3)c3c4cc[nH]c4ncc3c2cc1OC | 86.9%
C=CCn1cc(-c2nc3ccccc3s2)c2cc(-c3ccc4c5c(cccc35)C(=O)N(CCN3CCNCC3)C4=O)ccc21 | 90.7%
O=C(O)/C=C/C(=O)c1ccc(Cl)cc1 | 121%
Fc1ccc(-c2nc(-c3nc4ncccc4[nH]3)cc3c2[nH]c2ccccc23)cc1F | 66.1%
COc1ccc(C2=Nn3c(nnc3-n3nc(C)cc3C)SC2)cc1 | -16.1% (active)
COc1ccc(-n2c(-c3ccccc3)c(-c3ccccc3)c3c(SCC(=O)N/N=C/c4ccc(Cl)cc4)ncnc32)cc1 | 98.6%
COc1ccc(Nc2[nH]n3c(=O)cc(C)nc3c2C(N)=O)c(OC)c1 | 114%
Cc1cc(C(C)(C)C)ccc1S | 111%
C/C=C/C1=CN2C(=O)c3cc(OC4OC(C)C(NC)C(C)(O)C4O)c(C)cc3N=C[C@@H]2C1 (stereo not given in full) | -63.1% (active)
Cc1ccc(S(=O)(=O)NC(=O)n2cc(-c3ccncc3)c(-c3ccc(Cl)c(O)c3)n2)cc1 | 82.2%
O=C(Oc1ccccc1[N+](=O)[O-])C1CCCN1C(=O)OCc1ccccc1 (stereo not given) | 104%

SMILES | growth
COc1ccc(S(=O)(=O)NCCCNc2nccc(-n3ccc4cccnc43)n2)cc1 | 98.4%
C=C[C@@H]1C[C@@H]2Cc3ccccc3N1O2 | 100%
CCCCN(CCCC)C(=O)CC | 104%
COc1cc(Nc2nc(N[C@H]3CCCC[C@@H]3N)nc3cc[nH]c(=O)c23)cc(OC)c1 | 33.4%
Cn1ccc(Nc2nccc(Oc3ccc(C(=O)Nc4cccc(F)c4)c(Cl)c3)n2)c1 | 81.3%
C=C1C(=O)O[C@H]2[C@H]1CC/C(Cn1cc(CNC(=O)Cc3cn(C(=O)c4ccc(Cl)cc4)c4ccc(OC)cc34)nn1)=C\CC[C@@]1(C)O[C@@H]21 | -63.2% (active)
COc1cc(C2C3=C(COC3=O)Nc3cc4c(cc32)OCO4)cc2c1OCO2 (stereo not given) | -20.4% (active)
CCCCOc1ccc(/C=C2/SC(N3CCOCC3)=NC2=O)cc1OCC | 99.6%
O=C(CSc1nc2ccccc2[nH]1)c1ccc(N2CCOCC2)cc1 | 100%
Clc1cc2c(nn1)Nc1ccccc1S2 | 98.1%
CCN(CC)CCC(CNc1ccnc2cc(Cl)ccc12)c1ccc(Cl)cc1 (stereo not given) | -72.2% (active)
Fc1ccccc1-c1nc(-c2nc3cc(Cl)c(Cl)cc3[nH]2)c2ccccn12 | 73.6%
Cc1ccc2nc(-c3cc4c([nH]c5ccccc54)c(-c4ccc(F)c(F)c4)n3)[nH]c2c1 | 91.3%
NC1N=C(SCC(=O)N2CCN(c3cc4c(cc3F)c(=O)c(C(=O)O)cn4C3CC3)CC2)NC(=O)/C1=C/c1ccc(Cl)cc1 (stereo not given) | 105%
CC(O)CN1CCCCC1 (stereo not given) | 105%
Cc1cc(N)n(S(=O)(=O)c2oc(-c3ccccc3)nc2C#N)n1 | 91.8%
CC(=O)Nc1scc[n+]1Cc1ccccc1 | 110%
O=C(Nc1ccncc1)C(=O)c1cn(S(=O)(=O)c2ccc(Cl)cc2)c2ccccc12 | 0.272% (active)
O=C(NNC(=O)N1c2ccccc2C=Cc2ccccc21)c1ccc2ccccc2c1 | 103%
O=S(=O)(NCCNc1nccc(-c2c(-c3cccc(O)c3)nc3sccn23)n1)c1ccc(F)cc1 | 29.4%
